Holding throughout (experiment): DAPPL (digital affinity profiling via proximity ligation, sequencing); 10 mM Tris-HCl pH 7.5, 50 mM NaCl, 1 mM DTT, 4% glycerol, room temperature, 30 min; GST-TFs on glutathione beads, 16-mer random dsDNA library, 0.1% formaldehyde crosslink after washing; high values mean tight binding
One assay deals with T1, FEV (Homo sapiens, UniProt Q99581 1-238).
T1 sequence: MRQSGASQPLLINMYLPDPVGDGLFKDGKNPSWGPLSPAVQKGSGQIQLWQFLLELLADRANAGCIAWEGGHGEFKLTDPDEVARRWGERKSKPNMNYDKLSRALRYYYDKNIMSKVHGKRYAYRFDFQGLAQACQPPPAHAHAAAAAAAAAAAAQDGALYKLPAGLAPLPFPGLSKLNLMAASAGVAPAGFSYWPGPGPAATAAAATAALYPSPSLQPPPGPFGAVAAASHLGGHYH
The settings on record: protein: recombinant; tags: N-terminal GST; dsDNA, one strand shown. A digest of the protocol: (§1)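 Human transcription factors fused to GST were expressed in yeast, captured on glutathione beads, given DNA barcodes and pooled with a GST-only negative control. Pools were incubated with 200 nmole of a 16-mer random double-stranded DNA library in Tris/NaCl/DTT/glycerol buffer at room temperature for 30 min. They were then washed, crosslinked with 0.1% formaldehyde, proximity-ligated (BsaI/T4 ligase, 1 h, 37 °C), PCR-amplified and sequenced on an Illumina NextSeq500. Binding signal is each 6-mer's read frequency for a factor divided by its frequency for the GST control.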

The target of a further assay is ETV5 (Homo sapiens, UniProt P41161 1-510). The settings on record: protein: recombinant; tags: N-terminal GST; dsDNA, one strand shown. Put shortly: as §1
The target in a further assay is HSF1 (Homo sapiens, UniProt Q00613 1-529). Particulars: protein: recombinant; tags: N-terminal GST; chain copies: 3; dsDNA, one strand shown. A digest of the protocol:
as §1

A further assay deals with T2, SPIC (Homo sapiens, UniProt Q8N5J4 1-248).
T2 sequence: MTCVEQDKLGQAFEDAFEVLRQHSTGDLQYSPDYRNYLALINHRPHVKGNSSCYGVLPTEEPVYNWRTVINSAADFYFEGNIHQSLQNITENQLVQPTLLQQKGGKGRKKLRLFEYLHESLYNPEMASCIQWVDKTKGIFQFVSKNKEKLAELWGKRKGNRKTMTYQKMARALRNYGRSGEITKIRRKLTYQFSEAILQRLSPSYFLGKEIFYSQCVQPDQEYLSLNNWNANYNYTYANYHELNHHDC
Particulars: protein: recombinant; tags: N-terminal GST; dsDNA, one strand shown. Put shortly: as §1

For another assay, the target named is ELF4 (Homo sapiens, UniProt Q99607 1-663). Particulars: protein: recombinant; tags: N-terminal GST; dsDNA, one strand shown. Put shortly: as §1
The next assay deals with T3, ELK4 (Homo sapiens, UniProt P28324-2 1-405).
T3 sequence: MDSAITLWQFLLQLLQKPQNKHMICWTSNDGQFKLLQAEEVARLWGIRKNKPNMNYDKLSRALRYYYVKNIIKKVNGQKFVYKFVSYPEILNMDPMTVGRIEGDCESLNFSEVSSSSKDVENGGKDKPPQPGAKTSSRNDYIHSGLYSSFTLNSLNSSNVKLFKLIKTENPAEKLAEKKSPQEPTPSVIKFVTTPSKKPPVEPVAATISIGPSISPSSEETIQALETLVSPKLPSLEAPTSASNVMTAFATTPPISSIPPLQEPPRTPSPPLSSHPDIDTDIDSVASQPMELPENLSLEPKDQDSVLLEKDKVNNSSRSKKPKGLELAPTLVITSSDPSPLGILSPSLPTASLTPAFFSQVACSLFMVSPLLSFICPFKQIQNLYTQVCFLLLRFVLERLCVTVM
Particulars: protein: recombinant; tags: N-terminal GST; dsDNA, one strand shown. A digest of the protocol: as §1

For another assay, the target named is T4, ETV2 (Homo sapiens, UniProt O00321 1-342).
T4 sequence: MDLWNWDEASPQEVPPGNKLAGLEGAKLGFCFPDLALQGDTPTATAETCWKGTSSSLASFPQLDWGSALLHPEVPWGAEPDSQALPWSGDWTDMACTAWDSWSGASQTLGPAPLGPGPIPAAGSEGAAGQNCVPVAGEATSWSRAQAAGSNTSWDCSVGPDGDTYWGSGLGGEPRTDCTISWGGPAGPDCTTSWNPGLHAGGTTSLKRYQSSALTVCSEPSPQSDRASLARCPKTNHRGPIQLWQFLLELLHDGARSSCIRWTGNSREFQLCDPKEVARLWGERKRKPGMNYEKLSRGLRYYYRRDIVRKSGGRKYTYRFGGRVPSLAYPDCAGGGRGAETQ
The settings on record: protein: recombinant; tags: N-terminal GST; dsDNA, one strand shown. A digest of the protocol:
as §1

A further assay deals with T5, ELF3 (Homo sapiens, UniProt P78545 1-371).
T5 sequence: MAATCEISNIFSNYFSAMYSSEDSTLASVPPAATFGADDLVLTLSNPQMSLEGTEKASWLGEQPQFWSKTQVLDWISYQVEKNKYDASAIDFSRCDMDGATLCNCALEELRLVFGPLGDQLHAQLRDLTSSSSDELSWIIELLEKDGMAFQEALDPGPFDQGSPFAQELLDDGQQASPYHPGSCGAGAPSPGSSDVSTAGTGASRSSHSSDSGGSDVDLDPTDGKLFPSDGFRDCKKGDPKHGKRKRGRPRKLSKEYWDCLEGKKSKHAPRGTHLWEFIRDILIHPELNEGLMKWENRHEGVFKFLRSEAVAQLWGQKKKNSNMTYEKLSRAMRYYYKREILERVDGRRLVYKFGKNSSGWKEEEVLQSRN
Particulars: protein: recombinant; tags: N-terminal GST; dsDNA, one strand shown. A digest of the protocol:
as §1

In a further assay the target is CRX (Homo sapiens, UniProt O43186 1-299). Particulars: protein: recombinant; tags: N-terminal GST; dsDNA, one strand shown. A digest of the protocol:
as §1

The target in a further assay is ETV1 (Homo sapiens, UniProt P50549 1-477). The settings on record: protein: recombinant; tags: N-terminal GST; dsDNA, one strand shown. Put shortly: as §1
The next assay concerns the target T6, ERF (Homo sapiens, UniProt P50548 1-548).
T6 sequence: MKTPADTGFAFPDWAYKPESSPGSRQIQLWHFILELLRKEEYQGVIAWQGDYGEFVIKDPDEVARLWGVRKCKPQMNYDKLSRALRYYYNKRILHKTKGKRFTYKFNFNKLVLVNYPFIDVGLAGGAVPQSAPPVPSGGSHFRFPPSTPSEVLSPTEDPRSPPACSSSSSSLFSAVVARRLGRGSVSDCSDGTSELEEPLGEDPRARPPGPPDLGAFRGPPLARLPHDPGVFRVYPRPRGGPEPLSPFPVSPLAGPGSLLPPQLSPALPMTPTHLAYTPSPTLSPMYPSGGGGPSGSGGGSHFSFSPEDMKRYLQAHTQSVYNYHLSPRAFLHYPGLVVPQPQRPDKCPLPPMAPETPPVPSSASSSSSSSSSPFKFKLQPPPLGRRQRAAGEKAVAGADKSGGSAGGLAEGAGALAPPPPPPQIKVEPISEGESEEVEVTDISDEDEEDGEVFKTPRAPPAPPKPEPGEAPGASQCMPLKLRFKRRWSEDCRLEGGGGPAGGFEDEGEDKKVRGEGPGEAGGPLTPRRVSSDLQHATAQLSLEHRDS
Particulars: protein: recombinant; tags: N-terminal GST; dsDNA, one strand shown. Put shortly: as §1

In a further assay the target is T7, ETV3L (Homo sapiens, UniProt Q6ZN32 1-361).
T7 sequence: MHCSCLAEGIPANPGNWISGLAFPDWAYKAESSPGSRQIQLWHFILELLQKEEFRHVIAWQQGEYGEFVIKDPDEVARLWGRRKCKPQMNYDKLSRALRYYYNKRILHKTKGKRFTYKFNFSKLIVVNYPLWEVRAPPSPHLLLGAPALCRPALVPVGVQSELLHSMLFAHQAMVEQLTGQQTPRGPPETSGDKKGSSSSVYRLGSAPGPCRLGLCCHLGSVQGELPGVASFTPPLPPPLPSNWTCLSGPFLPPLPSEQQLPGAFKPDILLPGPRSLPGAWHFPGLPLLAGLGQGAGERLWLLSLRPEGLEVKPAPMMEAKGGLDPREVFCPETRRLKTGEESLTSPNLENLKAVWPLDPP
Particulars: protein: recombinant; tags: N-terminal GST; dsDNA, one strand shown. A digest of the protocol:
as §1

The target in another assay is T8, ETS2 (Homo sapiens, UniProt P15036 1-469).
T8 sequence: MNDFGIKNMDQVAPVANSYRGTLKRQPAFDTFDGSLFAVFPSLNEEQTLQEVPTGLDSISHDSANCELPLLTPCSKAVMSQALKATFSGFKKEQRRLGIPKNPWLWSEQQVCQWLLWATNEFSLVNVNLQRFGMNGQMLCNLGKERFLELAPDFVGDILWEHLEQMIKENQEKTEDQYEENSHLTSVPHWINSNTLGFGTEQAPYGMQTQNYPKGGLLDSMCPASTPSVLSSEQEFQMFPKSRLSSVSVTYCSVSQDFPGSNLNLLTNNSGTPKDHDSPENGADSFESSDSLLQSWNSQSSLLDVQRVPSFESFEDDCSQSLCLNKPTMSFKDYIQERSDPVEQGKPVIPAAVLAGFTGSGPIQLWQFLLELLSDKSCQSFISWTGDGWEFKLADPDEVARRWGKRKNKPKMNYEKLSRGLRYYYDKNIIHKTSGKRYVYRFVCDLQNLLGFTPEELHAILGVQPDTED
The settings on record: protein: recombinant; tags: N-terminal GST; dsDNA, one strand shown. Put shortly:
as §1

In another assay the target is T9, SPDEF (Homo sapiens, UniProt O95238 1-335).
T9 sequence: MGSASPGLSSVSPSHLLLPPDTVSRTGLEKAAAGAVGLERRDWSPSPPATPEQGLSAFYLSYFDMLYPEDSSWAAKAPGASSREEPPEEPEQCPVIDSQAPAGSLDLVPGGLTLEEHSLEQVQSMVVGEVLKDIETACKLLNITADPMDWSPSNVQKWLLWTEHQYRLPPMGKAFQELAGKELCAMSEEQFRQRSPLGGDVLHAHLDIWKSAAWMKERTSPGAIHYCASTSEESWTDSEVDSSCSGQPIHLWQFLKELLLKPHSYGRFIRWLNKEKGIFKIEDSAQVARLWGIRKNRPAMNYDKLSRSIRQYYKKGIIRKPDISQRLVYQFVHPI
Particulars: protein: recombinant; tags: N-terminal GST; dsDNA, one strand shown. A digest of the protocol: as §1

For a further assay, the target named is T10, ETV7 (Homo sapiens, UniProt Q9Y603 1-341).
T10 sequence: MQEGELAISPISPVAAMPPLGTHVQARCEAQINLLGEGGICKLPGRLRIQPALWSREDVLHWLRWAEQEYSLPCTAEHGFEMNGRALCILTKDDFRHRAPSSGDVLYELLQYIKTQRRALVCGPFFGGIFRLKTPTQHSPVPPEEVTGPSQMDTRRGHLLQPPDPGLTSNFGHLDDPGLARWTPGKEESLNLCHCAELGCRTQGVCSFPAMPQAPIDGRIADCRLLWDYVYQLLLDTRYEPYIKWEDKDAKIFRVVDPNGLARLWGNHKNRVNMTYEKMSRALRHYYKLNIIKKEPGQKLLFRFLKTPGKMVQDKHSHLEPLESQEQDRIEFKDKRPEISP
The settings on record: protein: recombinant; tags: N-terminal GST; dsDNA, one strand shown. A digest of the protocol:
as §1

The target of another assay is T11, ELF5 (Homo sapiens, UniProt Q9UKW6-2 1-255).
T11 sequence: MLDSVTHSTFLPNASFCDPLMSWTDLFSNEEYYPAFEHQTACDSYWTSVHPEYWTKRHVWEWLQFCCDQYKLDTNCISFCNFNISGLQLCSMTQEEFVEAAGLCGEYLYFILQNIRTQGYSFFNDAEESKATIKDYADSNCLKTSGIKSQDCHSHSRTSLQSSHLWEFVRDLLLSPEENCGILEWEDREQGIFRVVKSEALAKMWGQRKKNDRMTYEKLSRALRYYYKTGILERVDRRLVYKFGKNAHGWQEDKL
The settings on record: protein: recombinant; tags: N-terminal GST; dsDNA, one strand shown. Put shortly: as §1

Another assay addresses T12, ETV3 (Homo sapiens, UniProt P41162-2 1-143).
T12 sequence: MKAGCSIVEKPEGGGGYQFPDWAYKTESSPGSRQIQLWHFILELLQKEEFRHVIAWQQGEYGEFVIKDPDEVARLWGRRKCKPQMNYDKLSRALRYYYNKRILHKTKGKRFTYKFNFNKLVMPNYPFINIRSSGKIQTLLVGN
Particulars: protein: recombinant; tags: N-terminal GST; dsDNA, one strand shown. Put shortly: as §1

In a further assay the target is ETV6 (Homo sapiens, UniProt P41212 1-452). Particulars: protein: recombinant; tags: N-terminal GST; dsDNA, one strand shown. A digest of the protocol: as §1
Sequence of ETV6 (P41212 whole entry): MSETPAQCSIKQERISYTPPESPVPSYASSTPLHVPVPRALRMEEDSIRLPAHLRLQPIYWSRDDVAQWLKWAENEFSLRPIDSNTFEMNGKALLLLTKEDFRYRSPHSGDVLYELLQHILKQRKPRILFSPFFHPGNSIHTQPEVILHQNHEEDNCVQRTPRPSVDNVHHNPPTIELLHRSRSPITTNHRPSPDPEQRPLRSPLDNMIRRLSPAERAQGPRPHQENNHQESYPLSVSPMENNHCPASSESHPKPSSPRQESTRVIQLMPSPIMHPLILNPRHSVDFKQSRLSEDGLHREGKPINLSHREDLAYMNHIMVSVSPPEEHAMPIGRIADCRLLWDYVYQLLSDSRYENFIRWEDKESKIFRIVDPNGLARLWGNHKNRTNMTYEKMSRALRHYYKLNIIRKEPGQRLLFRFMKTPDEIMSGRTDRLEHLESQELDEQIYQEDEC

Sequence of ELF4 (Q99607 whole entry): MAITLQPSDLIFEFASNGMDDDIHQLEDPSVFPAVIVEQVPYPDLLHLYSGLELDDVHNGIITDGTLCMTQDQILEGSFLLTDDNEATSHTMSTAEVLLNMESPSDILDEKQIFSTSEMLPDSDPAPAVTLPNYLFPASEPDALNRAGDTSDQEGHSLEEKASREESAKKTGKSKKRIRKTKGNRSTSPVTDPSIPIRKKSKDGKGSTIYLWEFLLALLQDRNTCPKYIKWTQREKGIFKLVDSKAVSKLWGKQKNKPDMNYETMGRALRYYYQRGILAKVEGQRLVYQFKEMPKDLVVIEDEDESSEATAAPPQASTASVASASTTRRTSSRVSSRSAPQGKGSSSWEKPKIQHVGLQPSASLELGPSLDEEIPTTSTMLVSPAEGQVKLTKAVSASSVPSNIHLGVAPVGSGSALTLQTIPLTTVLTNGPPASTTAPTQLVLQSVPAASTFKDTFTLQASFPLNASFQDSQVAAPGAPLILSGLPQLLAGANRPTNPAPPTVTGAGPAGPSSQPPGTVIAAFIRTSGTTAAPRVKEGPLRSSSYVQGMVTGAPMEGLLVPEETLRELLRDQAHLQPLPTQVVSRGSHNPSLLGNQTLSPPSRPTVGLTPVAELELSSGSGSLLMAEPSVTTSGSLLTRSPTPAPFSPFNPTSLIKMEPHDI
Sequence of HSF1 (Q00613 whole entry): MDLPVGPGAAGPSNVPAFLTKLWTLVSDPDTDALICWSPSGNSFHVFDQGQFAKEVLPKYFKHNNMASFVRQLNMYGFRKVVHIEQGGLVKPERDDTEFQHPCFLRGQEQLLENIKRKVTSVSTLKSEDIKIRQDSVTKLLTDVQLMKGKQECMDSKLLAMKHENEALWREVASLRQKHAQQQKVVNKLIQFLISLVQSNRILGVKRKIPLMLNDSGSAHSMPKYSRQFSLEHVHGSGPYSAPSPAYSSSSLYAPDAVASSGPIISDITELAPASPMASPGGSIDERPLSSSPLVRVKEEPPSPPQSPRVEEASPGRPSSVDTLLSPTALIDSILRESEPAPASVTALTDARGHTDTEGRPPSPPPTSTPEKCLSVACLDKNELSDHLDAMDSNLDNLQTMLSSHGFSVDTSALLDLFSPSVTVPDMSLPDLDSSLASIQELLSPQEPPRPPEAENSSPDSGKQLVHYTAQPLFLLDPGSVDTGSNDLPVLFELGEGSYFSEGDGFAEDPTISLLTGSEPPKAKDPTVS
Sequence of CRX (O43186 whole entry): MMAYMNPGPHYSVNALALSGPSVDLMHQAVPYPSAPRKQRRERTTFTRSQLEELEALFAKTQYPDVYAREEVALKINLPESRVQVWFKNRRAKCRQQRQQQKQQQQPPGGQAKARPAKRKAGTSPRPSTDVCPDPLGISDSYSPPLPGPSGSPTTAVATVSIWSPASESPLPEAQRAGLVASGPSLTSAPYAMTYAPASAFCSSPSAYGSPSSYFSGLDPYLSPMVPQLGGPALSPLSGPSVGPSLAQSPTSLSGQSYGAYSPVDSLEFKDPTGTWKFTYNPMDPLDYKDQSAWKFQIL
Sequence of ETV5 (P41161 whole entry): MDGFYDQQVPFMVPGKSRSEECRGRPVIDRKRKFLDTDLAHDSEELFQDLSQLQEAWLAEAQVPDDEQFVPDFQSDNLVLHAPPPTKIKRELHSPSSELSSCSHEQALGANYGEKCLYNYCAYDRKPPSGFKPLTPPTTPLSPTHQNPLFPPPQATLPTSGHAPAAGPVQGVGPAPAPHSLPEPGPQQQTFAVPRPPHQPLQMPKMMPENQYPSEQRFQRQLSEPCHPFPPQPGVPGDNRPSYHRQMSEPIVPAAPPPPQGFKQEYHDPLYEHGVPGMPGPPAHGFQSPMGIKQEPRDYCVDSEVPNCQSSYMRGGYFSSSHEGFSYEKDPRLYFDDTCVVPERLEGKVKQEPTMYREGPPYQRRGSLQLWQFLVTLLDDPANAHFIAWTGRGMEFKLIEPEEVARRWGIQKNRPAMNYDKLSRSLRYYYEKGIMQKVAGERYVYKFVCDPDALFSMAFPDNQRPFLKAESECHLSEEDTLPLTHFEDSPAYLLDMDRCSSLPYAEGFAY
Sequence of ETV1 (P50549 whole entry): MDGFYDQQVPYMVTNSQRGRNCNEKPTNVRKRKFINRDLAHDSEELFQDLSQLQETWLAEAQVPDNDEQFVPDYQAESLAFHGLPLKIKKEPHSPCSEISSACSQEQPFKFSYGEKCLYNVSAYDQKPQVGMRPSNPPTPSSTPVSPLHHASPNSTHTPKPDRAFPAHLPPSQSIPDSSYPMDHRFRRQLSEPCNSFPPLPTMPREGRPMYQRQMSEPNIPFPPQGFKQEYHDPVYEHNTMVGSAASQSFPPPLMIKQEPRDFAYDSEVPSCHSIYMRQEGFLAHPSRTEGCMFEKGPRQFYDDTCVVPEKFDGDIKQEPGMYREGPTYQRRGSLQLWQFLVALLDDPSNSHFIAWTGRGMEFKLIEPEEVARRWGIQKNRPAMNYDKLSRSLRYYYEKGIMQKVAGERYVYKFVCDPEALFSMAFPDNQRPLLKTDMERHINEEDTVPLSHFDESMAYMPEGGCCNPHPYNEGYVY

On to ACTTTG, for which the binding signal in the assay with FEV is 1.13 fold enrichment (6-mer frequency, TF over GST control); with ETV5, 1.3 fold enrichment (6-mer frequency, TF over GST control); with HSF1, 1.14 fold enrichment (6-mer frequency, TF over GST control); in the assay with SPIC, 1.33 fold enrichment (6-mer frequency, TF over GST control); with ELF4, 1.29 fold enrichment (6-mer frequency, TF over GST control); in the assay with ELK4, 1.22 fold enrichment (6-mer frequency, TF over GST control). Further, the binding signal is 1.39 fold enrichment (6-mer frequency, TF over GST control) with ETV2; 1.28 fold enrichment (6-mer frequency, TF over GST control) with ELF3; 1.18 fold enrichment (6-mer frequency, TF over GST control) with CRX; 1.21 fold enrichment (6-mer frequency, TF over GST control) with ETV1; 1.25 fold enrichment (6-mer frequency, TF over GST control) in the assay with ERF; 1.2 fold enrichment (6-mer frequency, TF over GST control) in the assay with ETV3L. The binding signal with ETS2 is 1.18 fold enrichment (6-mer frequency, TF over GST control); with SPDEF, 1.14 fold enrichment (6-mer frequency, TF over GST control); in the assay with ETV7, 1.11 fold enrichment (6-mer frequency, TF over GST control); in the assay with ELF5, 1.25 fold enrichment (6-mer frequency, TF over GST control); with ETV3, 1.42 fold enrichment (6-mer frequency, TF over GST control); with ETV6, 1.18 fold enrichment (6-mer frequency, TF over GST control).
